Calls of active or inactive are those of the source. No rule for the calls is given here.
Experiments:
[1] = AOX inhibitors, oxygen consumption, profiling panel (AID 1259412); conditions: AOX-dependent respiration, at 500 µM; for growth (% of control): O2 uptake, measured here: growth; for O2 uptake (% of control): measured here: O2 uptake, control condition (no AOX);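 as to growth (% of control): growth monitored over 72 h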
[2] = system: alternative oxidase (AOX); test: as above; conditions: AOX-dependent respiration, at 500 µM, stronger effect = lower value
[3] = AOX-dependent treatment condition, stronger effect = lower value

Compound | growth (% of control) [1, 3] | growth (% of control) ([1]; control condition) | O2 uptake (% of control) ([1]; stronger effect = lower value) | O2 uptake (% of control) [2]
COc1cccc(C(=O)NCc2ccc3c(c2)OCO3)c1 | 46.4% | 57% | 95.8% | 36.4% (active)
COc1cccc(C(=O)Nc2cccc(Br)c2)c1 | 51.9% | 92% | 85.8% | 27.5% (active)
COc1cc(NC(=O)c2cccc(Br)c2)cc(OC)c1OC | 90.6% | 84.3% | 90% | 63.6% (active)
O=C(Nc1cccc(Cl)c1)c1cccc(I)c1 | 73% | 88.6% | 80.5% | 15.4% (active)
O=C(Nc1cccc(Br)c1)c1cccc(I)c1 | 103% | 98.1% | 89.6% | 20.2% (active)
NC(=O)c1ccccc1NC(=O)c1cccc(Br)c1 | 97.2% | 80.6% | 80.8% | 36.9% (active)
O=C(Nc1cccc(I)c1)c1cccc(F)c1 | 67.2% | 97.5% | 77.3% | 21.9% (active)
NC(=O)c1ccccc1NC(=O)c1cccc(I)c1 | 91.2% | 98.8% | 87.5% | 35.5% (active)
O=C(Nc1cccc(OCc2ccccc2)c1)c1cccc(I)c1 | 36.7% | 57% | 100% | 51.2% (active)
NC(=O)c1ccccc1NC(=O)c1cccc(F)c1 | 88.1% | 94.5% | 85.1% | 81% (inactive)
COc1cccc(C(=O)Nc2ccccc2C(N)=O)c1 | 80.1% | 82.1% | 93.7% | 76.2% (inactive)
COc1cccc(C(=O)Nc2cccc(C(F)(F)F)c2)c1 | 11.8% | 57.4% | 90.2% | 37.6% (active)
COc1cccc(C(=O)Nc2cccc(I)c2)c1 | 78.2% | 80% | 92.5% | 23% (active)
O=C(Nc1ccc(N2CCOCC2)cc1)c1cccc(Cl)c1 | 89.6% | 92.8% | 90.9% | 81.3% (active)
O=C(Nc1cccc(F)c1)c1cccc(I)c1 | 64.5% | 86.5% | 76% | 23.7% (active)
Cc1cccc(C(=O)Nc2ccccc2C(N)=O)c1 | 74.2% | 73.9% | 92.4% | 60.2% (active)
O=C(NCc1ccc2c(c1)OCO2)c1cccc(I)c1 | 99.2% | 97.5% | 99.1% | 26.3% (active)
N#Cc1cccc(C(=O)Nc2cccc(Cl)c2)c1 | 54.1% | 87.1% | 87.4% | 27.6% (active)

Compound | growth (% of control) [1, 3] | growth (% of control) ([1]; control condition) | O2 uptake (% of control) ([1]; stronger effect = lower value) | O2 uptake (% of control) [2]
O=C(Nc1cccc([N+](=O)[O-])c1)c1ccccc1 | 61.1% | 103% | 95.6% | 36% (active)
Cc1cccc(C(=O)Nc2cccc(Br)c2)c1 | 26.6% | 101% | 90.2% | 18.6% (active)
N#Cc1cccc(C(=O)Nc2cccc(C(F)(F)F)c2)c1 | 49.7% | 90.1% | 89.3% | 28.9% (active)
O=C(Nc1cccc(Br)c1)c1ccccc1 | 51.9% | 71.6% | 88.5% | 15.7% (active)
COc1cccc(C(=O)Nc2ccccc2)c1 | 43.8% | 60.4% | 95.1% | 57.1% (active)
O=C(Nc1ccccc1)c1cccc(I)c1 | 67.8% | 86.4% | 87.7% | 21.9% (active)
O=C(Nc1cccc(C(F)(F)F)c1)c1cccc(Cl)c1 | 37.9% | 93.2% | 93.2% | 15.8% (active)
O=C(Nc1cccc(C(F)(F)F)c1)c1cccc(I)c1 | 49.4% | 83.8% | 82.2% | 17.5% (active)
Cc1cccc(C(=O)Nc2cccc(NC(=O)c3cccc(C)c3)c2)c1 | 70.5% | 118% | 102% | 51.6% (active)
O=C(Nc1cccc([N+](=O)[O-])c1)c1cccc(Cl)c1 | 84.5% | 90.6% | 93% | 22.3% (active)
O=C(Nc1cccc(C(F)(F)F)c1)c1ccccc1I | 14.6% | 92% | 79.2% | 14.3% (active)
O=C(Nc1cccc(Cl)c1)c1cccc(F)c1 | 17.8% | 60.1% | 78.3% | 24.6% (active)
O=C(Nc1cccc(OCc2ccccc2)c1)c1ccccc1 | 99.7% | 117% | 90.5% | 38.2% (active)
Cc1cccc(C(=O)Nc2cccc([N+](=O)[O-])c2)c1 | 36.7% | 80.2% | 98.8% | 34.3% (active)
O=C(Nc1ccc(N2CCOCC2)cc1)c1cccc(I)c1 | 95.3% | 99.3% | 94.4% | 74.5% (inactive)
NC(=O)c1ccccc1NC(=O)c1ccccc1 | 84.2% | 88.6% | 93.9% | 91.2%
NC(=O)c1ccccc1NC(=O)c1ccccc1I | 93.3% | 82.7% | 112% | 84.5% (inactive)
O=C(Nc1cccc(NC(=O)c2cccc(Br)c2)c1)c1cccc(Br)c1 | 77.6% | 95.3% | 105% | 66.5% (active)
